Assay results as given in PubChem BioAssay (NCATS).
“And” between values parts separate entries of the source, which are not always exact repeats. Identical values can stand only once. Results filed as inconclusive are left out. A call without a number means that no potency is given here. The source made the active and inactive calls. The call rests on the fitted dose curve; in most records, active means well fitted inhibition curve with a large enough effect; inconclusive means small, poorly fitted or top-dose-only effect; inactive means flat fitted curve, though single readings scatter. Where a SMILES comes first, the peptide text is derived from it. [ ]: non-standard residue; d: D form. pGlu = O=C1CC[C@@H](C(=O)O)N1; Thz = O=C(O)[C@@H]1CSCN1

The compounds below were run against Voltage-gated inwardly rectifying potassium channel KCNH2 (Homo sapiens) (UniProt Q12809) (assay: qHTS Assay for Small Molecule Inhibitors of the Human hERG Channel Activity (AID 588834;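 further: lower thallium flux fluorescence means stronger hERG block; nearly all actives have a fitted effect of over 50% in size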)). Details: U2OS BacMam hERG, FluxOR thallium flux fluorescence; series mostly up to 46.1 µM.
In short: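 hERG-BacMam U2OS, 2000 cells/well; 0.7X FluxOR loading 1 hr RT dark; cpd ~10 min 37 °C; stim buffer; FDSS fluorescence 2 min @ 1 s; AC50 Hill fit.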
Potency means the concentration at half of the fitted maximal effect.

Voltage-gated inwardly rectifying potassium channel KCNH2 (Homo sapiens), sequence (Q12809 whole entry, looked up): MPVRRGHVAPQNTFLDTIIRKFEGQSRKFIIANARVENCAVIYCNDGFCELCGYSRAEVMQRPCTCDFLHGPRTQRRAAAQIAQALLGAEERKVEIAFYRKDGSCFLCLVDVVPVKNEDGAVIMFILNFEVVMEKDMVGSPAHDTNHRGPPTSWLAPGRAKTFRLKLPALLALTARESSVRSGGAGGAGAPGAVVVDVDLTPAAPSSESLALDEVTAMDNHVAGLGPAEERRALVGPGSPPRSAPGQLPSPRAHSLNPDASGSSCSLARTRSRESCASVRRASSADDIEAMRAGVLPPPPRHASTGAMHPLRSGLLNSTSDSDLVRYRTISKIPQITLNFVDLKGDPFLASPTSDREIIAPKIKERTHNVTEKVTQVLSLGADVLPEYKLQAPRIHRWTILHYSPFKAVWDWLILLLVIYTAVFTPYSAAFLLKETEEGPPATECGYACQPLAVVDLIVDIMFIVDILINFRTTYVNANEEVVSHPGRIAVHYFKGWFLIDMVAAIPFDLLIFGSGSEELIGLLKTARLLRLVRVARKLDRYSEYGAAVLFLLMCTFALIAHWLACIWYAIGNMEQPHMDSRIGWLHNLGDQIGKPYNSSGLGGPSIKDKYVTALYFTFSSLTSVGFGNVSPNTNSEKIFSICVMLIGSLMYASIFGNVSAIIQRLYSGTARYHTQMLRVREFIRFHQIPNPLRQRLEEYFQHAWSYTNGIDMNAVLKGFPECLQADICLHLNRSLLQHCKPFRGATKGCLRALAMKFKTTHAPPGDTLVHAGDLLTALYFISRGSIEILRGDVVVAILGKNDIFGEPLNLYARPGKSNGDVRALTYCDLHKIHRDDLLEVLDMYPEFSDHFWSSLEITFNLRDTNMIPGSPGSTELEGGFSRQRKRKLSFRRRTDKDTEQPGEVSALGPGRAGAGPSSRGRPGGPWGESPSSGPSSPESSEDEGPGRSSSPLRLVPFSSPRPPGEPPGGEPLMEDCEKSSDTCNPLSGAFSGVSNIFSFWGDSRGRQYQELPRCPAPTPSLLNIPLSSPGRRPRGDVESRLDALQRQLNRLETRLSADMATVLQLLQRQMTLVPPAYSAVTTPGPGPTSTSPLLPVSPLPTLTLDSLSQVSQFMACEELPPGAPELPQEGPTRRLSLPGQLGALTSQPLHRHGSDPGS

Row | Compound | Potency
1 | CN1[C@@H](CC(=O)c2ccccc2)CCC[C@H]1C[C@H](O)c1ccccc1 | 1.41 µM (active)
2 | CCCCCCOc1ccccc1C(N)=O | inactive
3 | COc1cc(/C=C/C(=O)N2CCN(CC(=O)N3CCCC3)CC2)cc(OC)c1OC | inactive
4 | Cc1cc(O)c2ccccc2c1O | inactive
5 | CCCCC[C@H](O)/C=C/[C@@H]1[C@@H](C/C=C\CCCC(=O)O)[C@@H](O)C[C@H]1O | inactive
6 | CC1(C)C[C@@H]1C(=O)N/C(=C\CCCCSC[C@H](N)C(=O)O)C(=O)O | inactive
7 | Clc1ccccc1-c1nc(-c2ccncc2)no1 | inactive
8 | Cc1ccccc1CNc1ncnc2c1ncn2C1OC(CO)C(O)C1O (stereo not drawn) | inactive
9 | COc1cc2c3cc1Oc1cc(ccc1O)C[C@@H]1c4c(cc(OC)c(O)c4Oc4ccc(cc4)C[C@@H]3N(C)CC2)CC[N+]1(C)C | inactive
10 | Cc1ccc(O)c(-n2nc3ccccc3n2)c1 | inactive
11 | CCCCCC[C@@H](O)C/C=C\CCCCCCCC(=O)O | inactive
12 | [O-][n+]1ccccc1SSc1cccc[n+]1[O-] | inactive
13 | C[S+](CC[C@H](N)C(=O)O)C[C@H]1O[C@@H](n2cnc3c(N)ncnc32)[C@H](O)[C@@H]1O (stereo partly drawn) | inactive
14 | O=C1CC[C@@H](C(=O)N2CSC[C@H]2C(=O)O)N1 ([pGlu]-[Thz]-OH) | inactive
15 | CC(C)Cc1ccc([C@H](C)C(=O)O)cc1 | inactive
16 | O=C(O)Cc1ccc(-c2ccccc2)cc1 | inactive
17 | CC1(C)S[C@@H]2[C@H](NC(=O)[C@H](NC(=O)N3CCN(S(C)(=O)=O)C3=O)c3ccccc3)C(=O)N2[C@H]1C(=O)O | inactive
18 | CCCC(=O)OC[C@@H](OC(=O)CCC)[C@@H](OC(=O)CCC)[C@H](Cn1c2nc(=O)[nH]c(=O)c-2nc2cc(C)c(C)cc21)OC(=O)CCC | 10 µM (active)
19 | COc1ccc(/C=C/C(=O)Nc2ccccc2C(=O)O)cc1OC | inactive
20 | N.N.O=C(O)C1(C(=O)O)CCC1.[Pt] | inactive
21 | C=C(Nc1ccc(OCC)cc1)Nc1ccc(OCC)cc1 | 14.1 µM (active)
22 | CCOC(=O)c1ccccc1O | inactive
23 | O=c1[nH]c2ccccc2n1CCCN1CCN(C(c2ccccc2)c2ccccc2)CC1 | 3.55 µM (active)
25 | CN1CC(=O)N/C1=N/C(=O)Nc1cccc(Cl)c1 | inactive

What follows are compounds tested against Luciferin 4-monooxygenase (Photinus pyralis) (UniProt P08659) (assay: Biochemical firefly luciferase enzyme assay for NPC (AID 624030; further: nearly all actives have a fitted effect of over 70% in size)). Details: purified P. pyralis luciferase, luminescence, 5 min; series mostly up to 58.6 µM.
In short: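 Direct inhibition of firefly luciferase enzyme (10 nM final, 50 mM Tris Acetate) assessed by luminescence within 5 minutes. Percent activity scaled between DMSO and PTC124 positive control, with concentration-effect curves classified by fit quality and response.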

Luciferin 4-monooxygenase (Photinus pyralis), sequence (P08659 whole entry, looked up): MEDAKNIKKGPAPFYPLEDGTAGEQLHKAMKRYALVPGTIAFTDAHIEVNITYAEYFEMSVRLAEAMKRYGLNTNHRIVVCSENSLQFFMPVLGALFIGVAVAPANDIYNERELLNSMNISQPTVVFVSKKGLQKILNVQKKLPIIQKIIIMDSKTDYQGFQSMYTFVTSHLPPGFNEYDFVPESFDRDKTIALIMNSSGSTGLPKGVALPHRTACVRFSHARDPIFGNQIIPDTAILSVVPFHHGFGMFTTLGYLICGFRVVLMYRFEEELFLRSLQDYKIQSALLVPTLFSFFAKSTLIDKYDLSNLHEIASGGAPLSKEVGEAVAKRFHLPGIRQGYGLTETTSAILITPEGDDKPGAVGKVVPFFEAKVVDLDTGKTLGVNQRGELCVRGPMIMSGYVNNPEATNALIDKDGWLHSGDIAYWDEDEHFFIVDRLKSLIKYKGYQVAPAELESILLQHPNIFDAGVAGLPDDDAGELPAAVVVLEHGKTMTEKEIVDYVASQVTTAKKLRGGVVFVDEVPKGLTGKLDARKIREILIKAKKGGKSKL

Row | Compound | Potency
26 | CN1[C@@H](CC(=O)c2ccccc2)CCC[C@H]1C[C@H](O)c1ccccc1 | inactive
27 | CCCCCCOc1ccccc1C(N)=O | inactive
28 | Cc1[nH]cnc1CN1CCc2c(c3ccccc3n2C)C1=O | inactive
29 | COc1cc(/C=C/C(=O)N2CCN(CC(=O)N3CCCC3)CC2)cc(OC)c1OC | inactive
30 | CC1(C)[C@@H](O)CC[C@]2(C)[C@H]3C(=O)C=C4[C@@H]5C[C@@](C)(C(=O)O)CC[C@]5(C)CC[C@@]4(C)[C@]3(C)CC[C@@H]12 | inactive
31 | CCC1C(=O)OCC1Cc1cncn1C (stereo not drawn) | inactive
32 | Cc1cc(O)c2ccccc2c1O | inactive
33 | CC(=O)c1ccc(OCC(=O)N2CCCCC2)cc1 | inactive
34 | O=C(CCN1CCN(CCO)CC1)N1c2ccccc2Sc2ccc(C(F)(F)F)cc21 | inactive
35 | CCCCC[C@H](O)/C=C/[C@@H]1[C@@H](C/C=C\CCCC(=O)O)[C@@H](O)C[C@H]1O | inactive
36 | CC1(C)C[C@@H]1C(=O)N/C(=C\CCCCSC[C@H](N)C(=O)O)C(=O)O | inactive
37 | Clc1ccccc1-c1nc(-c2ccncc2)no1 | 3.61 µM (active)
38 | O=C1CN(/N=C/c2ccc(-c3ccc([N+](=O)[O-])cc3)o2)C(=O)N1 | inactive
39 | Cc1ccccc1CNc1ncnc2c1ncn2C1OC(CO)C(O)C1O (stereo not drawn) | inactive
40 | COc1cc2c3cc1Oc1cc(ccc1O)C[C@@H]1c4c(cc(OC)c(O)c4Oc4ccc(cc4)C[C@@H]3N(C)CC2)CC[N+]1(C)C | inactive
41 | NC(=O)C(c1ccccc1)(c1ccccc1)[C@@H]1CCN(CCc2ccc3c(c2)CCO3)C1 | inactive
42 | Cc1ccc(O)c(-n2nc3ccccc3n2)c1 | 2.87 µM (active)
43 | CCCCCC[C@@H](O)C/C=C\CCCCCCCC(=O)O | inactive
44 | [O-][n+]1ccccc1SSc1cccc[n+]1[O-] | 2.56 µM (active)

Row | Compound | Potency
45 | C[S+](CC[C@H](N)C(=O)O)C[C@H]1O[C@@H](n2cnc3c(N)ncnc32)[C@H](O)[C@@H]1O (stereo partly drawn) | inactive
46 | CC1OC1P(=O)(O)O (stereo not drawn) | inactive
47 | O=C1CC[C@@H](C(=O)N2CSC[C@H]2C(=O)O)N1 ([pGlu]-[Thz]-OH) | inactive
48 | CC(C)Cc1ccc([C@H](C)C(=O)O)cc1 | inactive
49 | O=C(O)Cc1ccc(-c2ccccc2)cc1 | inactive
50 | CC1(C)S[C@@H]2[C@H](NC(=O)[C@H](NC(=O)N3CCN(S(C)(=O)=O)C3=O)c3ccccc3)C(=O)N2[C@H]1C(=O)O | inactive
51 | CCCC(=O)OC[C@@H](OC(=O)CCC)[C@@H](OC(=O)CCC)[C@H](Cn1c2nc(=O)[nH]c(=O)c-2nc2cc(C)c(C)cc21)OC(=O)CCC | inactive
52 | Cc1c(N)c(=O)n(-c2ccccc2)n1C | inactive
53 | COc1ccc(/C=C/C(=O)Nc2ccccc2C(=O)O)cc1OC | 0.181 µM (active)
54 | N=C(N)N | inactive
55 | COC(=O)C1=C(C)NC(C)=C(C(=O)OCC(C)=O)C1c1ccccc1[N+](=O)[O-] (stereo not drawn) | inactive
56 | CO[C@@]1(NC(=O)Cc2cccs2)C(=O)N2C(C(=O)O)=C(COC(N)=O)CS[C@@H]21 | inactive
57 | CC(N)C(=O)OC(C)(C)Cc1ccc(Cl)cc1 (stereo not drawn) | inactive
58 | N.N.O=C(O)C1(C(=O)O)CCC1.[Pt] | inactive
59 | C=C(Nc1ccc(OCC)cc1)Nc1ccc(OCC)cc1 | inactive
60 | CCOC(=O)c1ccccc1O | inactive
61 | O=c1[nH]c2ccccc2n1CCCN1CCN(C(c2ccccc2)c2ccccc2)CC1 | inactive
62 | CN1[C@@H]2CC[C@H]1CC(OC(c1ccccc1)c1ccccc1)C2 (stereo partly drawn) | inactive
63 | CN1CC(=O)N/C1=N/C(=O)Nc1cccc(Cl)c1 | inactive
